Our source for the growth values is PubChem BioAssay (NCI).

Compounds without any hit were thinned out: in the full panel of roughly 83,000, 20% have a hit.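 Values shown are percent growth following 48 h exposure of cells in 96-well plates to a single concentration of compound; below 10 was considered active.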 Unmarked numbers belong to inactive results. Activity calls are given as the source filed them.

Test systems include SR leukemia; OVCAR-8 ovarian; OVCAR-5 ovarian; OVCAR-4 ovarian; SK-OV-3 ovarian; IGROV1 ovarian; OVCAR-3 ovarian; HS 578T breast; NCI/ADR-RES ovarian; T-47D breast; BT-549 breast; MDA-MB-435 melanoma; SW-620 colon; MCF7 breast; HCT-116 colon; HCC-2998 colon; KM12 colon; RPMI-8226 leukemia.
Holding throughout (test): NCI-60 one-dose screen, 48 h (100 = growth as untreated, 0 = no growth, -100 = all killed)
What all share (details): 10 µM unless noted

Regarding `Cn1c(=O)c2c(nc(N3CCCC3)n2C)n(C)c1=O`, the growth was 100% in the assay with SR leukemia; 100% with OVCAR-8 ovarian; 99.1% with OVCAR-5 ovarian; 99.1% in the assay on OVCAR-4 ovarian; 103% in the assay on SK-OV-3 ovarian; 98.5% with IGROV1 ovarian. For the same molecule, the growth with OVCAR-3 ovarian is 110%; in the assay on HS 578T breast, 105%; with NCI/ADR-RES ovarian it was 103%; with T-47D breast, 90.5%; with BT-549 breast, 97%; in the assay with MDA-MB-435 melanoma, 107%. Moreover, the growth is 106% in the assay with SW-620 colon; 99.1% in the assay on MCF7 breast; 93.3% in the assay on HCT-116 colon; 108% with HCC-2998 colon; 101% in the assay on KM12 colon.

Consider `O=C1CCCC=CC[C@H]2C=C(Cl)C(=O)C2=CC[C@H](CCCCC(F)(F)F)OC(=O)CCCC=CC[C@H]2C=C(Cl)C(=O)C2=CC[C@H](CCCCC(F)(F)F)OC(=O)CCCC=CC[C@H]2C=C(Cl)C(=O)C2=CC[C@H](CCCCC(F)(F)F)O1`, for which the growth is 4.9% [6.25 µM] (active) in the assay on RPMI-8226 leukemia; 8.78% [6.25 µM] (active) in the assay on OVCAR-8 ovarian; 140% [6.25 µM] in the assay with OVCAR-5 ovarian; 68.7% [6.25 µM] in the assay on OVCAR-4 ovarian; 119% [6.25 µM] with SK-OV-3 ovarian; 43.7% [6.25 µM] in the assay with IGROV1 ovarian. Besides, the growth was 14.3% [6.25 µM] in the assay on OVCAR-3 ovarian; 81.9% [6.25 µM] with HS 578T breast; 97.6% [6.25 µM] in the assay on NCI/ADR-RES ovarian; 71.2% [6.25 µM] in the assay on T-47D breast; 78.5% [6.25 µM] in the assay on BT-549 breast; 30.6% [6.25 µM] with MDA-MB-435 melanoma. In addition, the growth in the assay on SW-620 colon is 17.3% [6.25 µM]; in the assay on MCF7 breast, 30.5% [6.25 µM]; with HCT-116 colon, 7.18% [6.25 µM] (active); in the assay with HCC-2998 colon, 98.5% [6.25 µM]; in the assay on KM12 colon, 94.3% [6.25 µM].

With `O=c1[nH]c(=S)[nH]c2nc[nH]c12`, the growth in the assay with RPMI-8226 leukemia was 99.2%; in the assay with OVCAR-8 ovarian, 95.2%; in the assay on OVCAR-5 ovarian, 90.5%; with OVCAR-4 ovarian, 107%; with SK-OV-3 ovarian it was 112%; with IGROV1 ovarian it was 105%. In addition, the growth in the assay on OVCAR-3 ovarian was 115%; with NCI/ADR-RES ovarian it was 95.1%; in the assay on T-47D breast, 105%; in the assay with BT-549 breast it was 109%; in the assay on MDA-MB-435 melanoma, 110%; in the assay with SW-620 colon, 99.2%. The growth is 97.4% in the assay on MCF7 breast, 93.9% with HCT-116 colon, 99.7% with HCC-2998 colon and 106% with KM12 colon.

For the molecule `COc1cc2c(cc1OC)C(=O)/C(=C/c1cc(-c3ccc4c(c3)OCO4)n[nH]1)C2`, the growth is -46.7% (active) with RPMI-8226 leukemia; 37.9% in the assay with OVCAR-5 ovarian; 14.4% in the assay on OVCAR-4 ovarian; 33.6% in the assay with SK-OV-3 ovarian; 52.7% in the assay with IGROV1 ovarian; -50.4% (active) in the assay with OVCAR-3 ovarian. The growth with NCI/ADR-RES ovarian was -15% (active); with T-47D breast, -4.12% (active); in the assay on BT-549 breast it was -47.8% (active); in the assay with MDA-MB-435 melanoma, 17.3%; in the assay on SW-620 colon, -84.9% (active); with MCF7 breast it was 0.343% (active). The growth in the assay on HCT-116 colon was -61% (active); in the assay on HCC-2998 colon it was 89.3%; in the assay on KM12 colon it was -82.3% (active).

Consider `Cc1ccc2c(c1)c(-c1nc(-c3c[nH]c4ncccc34)cs1)cn2C`, for which the growth was 72.7% in the assay with RPMI-8226 leukemia; 104% in the assay on OVCAR-8 ovarian; 68.6% with OVCAR-5 ovarian; 102% in the assay with SK-OV-3 ovarian; 99.2% with IGROV1 ovarian; 139% with OVCAR-3 ovarian. The growth was 109% with HS 578T breast; 89.4% in the assay with NCI/ADR-RES ovarian; 45.3% in the assay on T-47D breast; 104% with BT-549 breast; 96.5% in the assay on MDA-MB-435 melanoma; 17.4% in the assay on MCF7 breast. Also, the growth with HCT-116 colon was 85.1%; in the assay with HCC-2998 colon it was 80%; with KM12 colon it was 57.8%.

Consider `c1ccc2c(-c3nc(-c4c[nH]c5ncccc45)cs3)c[nH]c2c1`, for which the growth is 76.7% in the assay with RPMI-8226 leukemia; 98.4% in the assay with OVCAR-8 ovarian; 119% in the assay on OVCAR-5 ovarian; 88.6% in the assay with SK-OV-3 ovarian; 59.3% with IGROV1 ovarian; 102% in the assay on OVCAR-3 ovarian. Besides, the growth was 110% in the assay with HS 578T breast; 107% in the assay with NCI/ADR-RES ovarian; 93.8% in the assay on T-47D breast; 97% in the assay with BT-549 breast; 84.8% in the assay with MDA-MB-435 melanoma; 103% in the assay with SW-620 colon. Besides, the growth in the assay on MCF7 breast was 83%; in the assay on HCT-116 colon it was 95%; in the assay with HCC-2998 colon it was 102%; with KM12 colon, 90.6%.

Turning to `Cn1cc(-c2nc(-c3c[nH]c4ncccc34)cs2)c2ccccc21`, the growth in the assay with RPMI-8226 leukemia was 64%; in the assay on OVCAR-8 ovarian, 101%; with OVCAR-5 ovarian, 49.1%; in the assay with SK-OV-3 ovarian, 95.5%; in the assay on IGROV1 ovarian it was 51%; in the assay with OVCAR-3 ovarian, 77.7%. Moreover, the growth with HS 578T breast was 103%; with NCI/ADR-RES ovarian, 74.4%; with T-47D breast it was 29.1%; in the assay on BT-549 breast it was 82.9%; in the assay on MDA-MB-435 melanoma, 36.5%; in the assay with SW-620 colon it was 95.8%. Besides, the growth in the assay on MCF7 breast is 10.5%; with HCT-116 colon, 76.9%; in the assay on HCC-2998 colon, 32.6%; in the assay with KM12 colon, 12.9%.

`COc1cccc(-c2nn(-c3ccccc3)cc2-c2ccnc(NCCCNS(=O)(=O)c3ccc(Br)cc3)c2)c1`: the growth was 34.5% in the assay with RPMI-8226 leukemia; 47.9% in the assay on OVCAR-8 ovarian; 88.2% in the assay on OVCAR-5 ovarian; 46.5% in the assay with OVCAR-4 ovarian; 64.8% in the assay with SK-OV-3 ovarian; 47.6% in the assay with IGROV1 ovarian. Also, the growth in the assay on OVCAR-3 ovarian is 58.8%; in the assay with HS 578T breast it was 66.2%; with NCI/ADR-RES ovarian, 42%; in the assay with T-47D breast, 18.5%; in the assay with BT-549 breast, 73%; in the assay with MDA-MB-435 melanoma it was 54.3%. Moreover, the growth in the assay on SW-620 colon is 69.7%; in the assay on HCT-116 colon, 40.8%; in the assay with HCC-2998 colon, 46%; in the assay on KM12 colon, 44.1%.

As for `O=C(CI)Nc1ccc(O)c2ccccc12`, the growth with RPMI-8226 leukemia was -18.8% (active); in the assay on OVCAR-8 ovarian, -22.9% (active); in the assay with OVCAR-5 ovarian, 18.5%; in the assay on OVCAR-4 ovarian it was 26.6%; in the assay on SK-OV-3 ovarian, 77.5%; in the assay with IGROV1 ovarian, -15.5% (active). In addition, the growth was -29.5% (active) in the assay with OVCAR-3 ovarian; 33.2% with HS 578T breast; -15.1% (active) with NCI/ADR-RES ovarian; -52% (active) with T-47D breast; 44.1% in the assay on BT-549 breast; -68.9% (active) in the assay on SW-620 colon. For the same molecule, the growth in the assay with MCF7 breast was 0.823% (active); with HCT-116 colon, -59.5% (active); in the assay on HCC-2998 colon, 82.4%; in the assay with KM12 colon, 64.8%.
